In the antibiotic and cytotoxicity screens of Wong et al. (2023) one finds growth inhibition call data, which are given here for 63 compounds.

The whole screen tested about 39,000 compounds, of which about 500 (1.3%) were called active. Shown is part of a subset that was picked to be rich in actives.

This assay has as its system S. aureus RN4220. Put plainly: growth inhibition call (relative growth <= 0.2). To be noted: 50 µM.
Consider `C[C@H]1CN([C@@H](C)CO)C(=O)CCCn2cc(nn2)CO[C@H]1CN(C)C(=O)Nc1ccc(C(F)(F)F)cc1`, for which the growth inhibition call is “inactive”. Consider `C[C@@H]1CN([C@@H](C)CO)C(=O)c2c(c3ccccc3n2C)-c2ccccc2CO[C@H]1CN(C)Cc1ccc(F)cc1`, for which the growth inhibition call was “inactive”. With `COC1(NC(=O)C(C(=O)[O-])c2ccc(O)cc2)C(=O)N2C(C(=O)[O-])=C(CSc3nnnn3C)COC21.[Na+].[Na+]` (stereo not drawn), the growth inhibition call is “active”. Next, `Cl.NC1CCN(c2c(F)cc3c(=O)c(C(=O)O)cn(C4CC4)c3c2Cl)C1` (stereo not drawn): “active”; `C[C@H]1CN([C@@H](C)CO)C(=O)c2c(c3ccccc3n2C)-c2ccccc2CO[C@@H]1CN(C)Cc1ccc(C(=O)O)cc1`: “inactive”. Turning to `COc1ccc(S(=O)(=O)N(C)C[C@@H]2Oc3ccc(NS(C)(=O)=O)cc3C(=O)N([C@H](C)CO)C[C@@H]2C)cc1`, the growth inhibition call was “inactive”. As to `Cc1ccc(S(=O)(=O)N(C)C[C@H]2Oc3c(NS(=O)(=O)c4cn(C)cn4)cccc3C(=O)N([C@@H](C)CO)C[C@H]2C)cc1`, the growth inhibition call is “inactive”. On to `C[C@H]1CN([C@@H](C)CO)C(=O)c2cc(NC(=O)Nc3ccc(C(F)(F)F)cc3)ccc2O[C@H]1CN(C)Cc1ccc(C(=O)O)cc1`, for which the growth inhibition call was “inactive”. In the case of `C/C(=C\C(=O)OCCCCCCCCC(=O)O)C[C@@H]1OC[C@H](C[C@@H]2O[C@H]2[C@@H](C)[C@H](C)O)[C@@H](O)[C@H]1O`, the growth inhibition call was “inactive”. In the case of `Cc1cc(C(=O)O)n[nH]1`, the growth inhibition call was “inactive”. Next, `CN(C)CCN(Cc1ccccc1)c1ccccn1.O=C(O)CC(O)(CC(=O)O)C(=O)O`: “inactive”; `C[C@H](CO)N1C[C@H](C)[C@@H](CN(C)S(=O)(=O)c2ccc(F)cc2)Oc2c(NC(=O)c3ccncc3)cccc2C1=O`: “inactive”; `CN(C)c1ncnc2c1ncn2[C@H]1O[C@@H](CO)[C@@H](N)[C@@H]1O`: “inactive”. Next, `C[C@@H]1CN([C@@H](C)CO)C(=O)Cc2cc(NC(=O)NC3CCCCC3)ccc2O[C@H]1CN(C)C(=O)Nc1ccc(C(F)(F)F)cc1`: “inactive”; `O=C(NC1CCN(CCCCC2(C(=O)NCC(F)(F)F)c3ccccc3-c3ccccc32)CC1)c1ccccc1-c1ccc(C(F)(F)F)cc1`: “active”. With `COC(=O)c1cccnc1`, the growth inhibition call is “inactive”. As for `Cn1cnc(CCNC(=O)C[C@@H]2CC[C@H]3[C@@H](COC[C@@H](O)CN3C(=O)Nc3ccc(C(F)(F)F)cc3)O2)c1`, the growth inhibition call is “active”. Next, `C[C@@H]1CN([C@H](C)CO)C(=O)Cc2cc(NS(=O)(=O)c3cn(C)cn3)ccc2O[C@H]1CN(C)S(C)(=O)=O`: “inactive”; `C[C@H]1CN([C@@H](C)CO)C(=O)c2cccc(NS(=O)(=O)c3cn(C)cn3)c2O[C@@H]1CN(C)Cc1ccc(C(=O)Nc2ccccc2N)cc1`: “inactive”. Consider `C[C@H]1CCCCO[C@H](CN(C)CC2CCCCC2)[C@@H](C)CN([C@@H](C)CO)C(=O)c2cc(NC(=O)C3CCCCC3)ccc2O1`, for which the growth inhibition call was “inactive”.

In the case of `CO[C@H](CN(C)S(=O)(=O)c1cn(C)cn1)[C@@H](C)CN(C(=O)Nc1ccc(C(F)(F)F)cc1)[C@@H](C)CO`, the growth inhibition call is “active”. For the compound `O=C(Nc1ccc(Br)cc1)c1ccc(N2C(=O)c3ccc(C(=O)Nc4ccc(Br)cc4)cc3C2=O)cc1`, the growth inhibition call was “inactive”. Next, `COCC#Cc1cnc2c(c1)C(=O)N([C@H](C)CO)C[C@H](C)[C@@H](CN(C)C(=O)c1ccc3c(c1)OCO3)O2`: “inactive”. As for `C[C@@H]1CN([C@H](C)CO)C(=O)c2cc(NS(=O)(=O)c3cccs3)ccc2O[C@@H](C)CCCCO[C@@H]1CN(C)S(=O)(=O)c1ccc(Cl)cc1`, the entry is “inactive”; as for `COc1cccc(CNC(=O)C[C@@H]2C=C[C@@H](NC(=O)C3CCOCC3)[C@H](CO)O2)c1`, “inactive”; as for `CCC(=C(c1ccccc1)c1ccc(OCCN(C)C)cc1)c1ccccc1.O=C(O)CC(O)(CC(=O)O)C(=O)O`, “active”. Next, `CCn1cc(C(=O)O)c(=O)c2cc(F)c(N3CCN(C(=S)Nc4cc(C(F)(F)F)ccc4Cl)CC3)cc21`: “inactive”; `Cc1ccc(S(=O)(=O)Nc2cccc3c2O[C@@H](CN(C)S(=O)(=O)c2cn(C)cn2)[C@H](C)CN([C@H](C)CO)C3=O)cc1`: “inactive”. As for `Cc1onc(C(=O)O)c1[N+](=O)[O-]`, the growth inhibition call was “inactive”.

With `C[C@H](CO)N1C[C@H](C)[C@@H](CN(C)Cc2ccc(F)cc2)Oc2ncc(C#Cc3cccnc3)cc2C1=O`, the growth inhibition call is “inactive”. As for `O=C(NC(CO)C(O)c1ccc([N+](=O)[O-])cc1)C(Cl)Cl` (stereo not drawn), the entry is “active”. Consider `O=C(Nc1ccc(S(=O)(=O)OCC(F)(F)C(F)(F)C(F)(F)C(F)F)cc1)NC1(C(F)(F)F)Oc2ccccc2O1`, for which the growth inhibition call was “active”. Next, `COc1ccc(S(=O)(=O)N(C)C[C@@H]2Oc3c(NC(=O)C4CC4)cccc3C(=O)N([C@@H](C)CO)C[C@@H]2C)cc1`: “inactive”; `CO[C@@H]1CN(C)C(=O)c2ccc(NC(=O)C3CCCC3)cc2OC[C@@H](C)N(C(=O)Nc2ccc(C(F)(F)F)cc2)C[C@H]1C`: “inactive”; `COc1ccc2c3c([nH]c2c1)[C@@H](CO)N(Cc1ccc(cc1)Cl)C[C@]13CCN(CC1)Cc1ccccc1`: “inactive”. On to `Nc1ncnc2c1ncn2[C@H]1O[C@@H](CO)[C@H](O)[C@@H]1O`, for which the growth inhibition call was “inactive”.

Take `O=C(C[C@@H]1CC[C@@H]2[C@H](COC[C@@H](O)CN2C(=O)Nc2ccc(Cl)c(Cl)c2)O1)NCc1ccc(Cl)c(Cl)c1`: the growth inhibition call is “inactive”. As for `O=C(N[C@@H](c1ccccc1)c1ccc2ccccc2n1)C1CCN(CCOc2ccc(Cl)cc2Cl)CC1`, the entry is “inactive”; as for `COc1ccccc1NC(=O)C1=C(C)N=C(SCC(=O)Nc2ccccc2[N+](=O)[O-])C(C#N)[C@@H]1c1ccccc1F` (stereo partly drawn), “inactive”. As for `C[C@H]1CCCCO[C@@H](CN(C)C(=O)Cc2ccccc2)[C@@H](C)CN([C@@H](C)CO)C(=O)c2cc(NS(=O)(=O)c3ccc(F)cc3)ccc2O1`, the entry is “inactive”.

For `CO[C@@H]1CN(C)C(=O)c2cc(NS(=O)(=O)CC(F)(F)F)ccc2OC[C@H](C)N(Cc2ccccn2)C[C@H]1C`, the growth inhibition call is “inactive”. Next, `Cc1ccc(S(=O)(=O)Nc2ccc3c(c2)C(=O)N([C@@H](C)CO)C[C@@H](C)[C@@H](CN(C)C(=O)Nc2ccc(F)cc2)OCCCC[C@H](C)O3)cc1`: “inactive”; `O=C1O[C@H](c2ccccc2)[C@H](c2ccccc2)N2[C@H]1[C@@H](C(=O)O)[C@]1(C(=O)Nc3ccc(C#CC4=CCCCC4)cc31)[C@H]2c1ccccc1OCCO`: “active”. Next, `OC[C@H]1COc2ccccc2O1`: “inactive”; `C[C@@H](O)[C@H]1C(=O)N2C(C(=O)O)=C(SCCNC=N)C[C@H]12`: “inactive”; `CN[C@@H]1[C@@H](O[C@@]2(C)O[C@H](CO)[C@@H](N)[C@H](O)[C@H]2O)O[C@H]2C[C@@H](N)[C@@H](O[C@H]3[C@H](O)[C@@H](O)[C@H](N)C[C@@H]3N)O[C@@H]2[C@@H]1O`: “inactive”. `Cn1cnc(S(=O)(=O)N[C@H]2C=C[C@@H](CC(=O)NCC3CC3)O[C@H]2CO)c1`: the growth inhibition call was “inactive”. As for `C[C@H]1CN([C@@H](C)CO)C(=O)CCCn2nncc2CO[C@@H]1CN(C)S(=O)(=O)c1ccc(Oc2ccccc2)cc1`, the entry is “inactive”; as for `Cc1ccc(S(=O)(=O)N2CCN(CC(=O)N/N=C/c3ccccn3)CC2)cc1`, “inactive”. As to `COCCn1cc2c(n1)[C@H](CNC(=O)CS(C)(=O)=O)OCC2`, the growth inhibition call is “inactive”.

On to `Cl.Nc1ccn(C2OC(CO)C(O)C2(F)F)c(=O)n1` (stereo not drawn), for which the growth inhibition call is “active”. For the compound `O=c1[nH]c(=O)c2cc(Br)ccc2[nH]1`, the growth inhibition call was “inactive”.

Turning to `C[C@H]1CN([C@@H](C)CO)C(=O)c2cc(NC(=O)NC3CCCCC3)ccc2O[C@H]1CN(C)Cc1ccc(Cl)c(Cl)c1`, the growth inhibition call is “inactive”. As for `CN(C)C1CCN(C(=O)c2cnc(-c3noc4cc(-c5cccc(C(F)(F)F)c5)ccc34)s2)CC1`, the entry is “inactive”; as for `CN(c1ncccc1CNc1nc(Nc2ccc3c(c2)CC(=O)N3)ncc1C(F)(F)F)S(C)(=O)=O`, “inactive”; as for `CN(Cc1ccccc1)C(=O)[C@H](Cc1ccc2ccccc2c1)NC(=O)[C@@H]1CCCN1C(=O)Nc1ccccc1[N+](=O)[O-]`, “inactive”. As for `CCC1OC(=O)C(C)C(OC2CC(C)(OC)C(O)C(C)O2)C(C)C(OC2OC(C)CC(N(C)C)C2O)C(C)(O)CC(C)C(=O)C(C)C(O)C1(C)O` (stereo not drawn), the growth inhibition call was “active”. `CO[C@H](CN(C)C(=O)C1CCOCC1)[C@@H](C)CN(C(=O)Nc1ccc(C(F)(F)F)cc1)[C@H](C)CO`: the growth inhibition call was “active”. Next, `C[C@@H]1CN([C@H](C)CO)C(=O)c2cccc(NC(=O)Nc3ccc(C(F)(F)F)cc3)c2O[C@H]1CN(C)CC1CCCCC1`: “inactive”; `O=C([O-])c1ccccc1-c1c2cc(I)c(=O)c(I)c-2oc2c(I)c([O-])c(I)cc12.[Na+].[Na+]`: “active”.

Consider `COc1cccc(NC(=O)N[C@H]2C=C[C@@H](CC(=O)N3CCN(C)CC3)O[C@@H]2CO)c1`, for which the growth inhibition call was “inactive”. On to `Cc1ccc(S(=O)(=O)N(C)C[C@H]2Oc3ccc(NC(=O)Nc4cccc5ccccc45)cc3C(=O)N([C@@H](C)CO)C[C@@H]2C)cc1`, for which the growth inhibition call was “inactive”.

As to `COC(=O)c1c(C)c2c(c(C)c1OC)OC(=O)c1c(C)c(Cl)c(OC)c(Cl)c1O2`, the growth inhibition call was “inactive”.
